Several values for one entry are separate records, joined by “and”; a condition that tells them apart may be missing. Equal entries are not always repeated. Where a structure was tested more than once in an assay, its records may differ in their call. Activity calls are given as the source filed them. Rule for the calls: active = hit-call score of the fitted dose curve at least 0.9, where 1 is the maximum; inactive = score below 0.9.

A word on the AC50: it is the concentration at which the activity in the assay is half-maximal.

Read-out in the assay: Interleukin-8 (IL8), CXCL8 (gene 3576)
Nature of the assay: BSK_LPS_IL8: BioMAP Diversity Plus: LPS Assay for Interleukin-8 (IL8) Biomarker Activity (AID 2283078). Conditions: primary human HUVEC with PBMC; actives raise or lower the signal. As to the method: BSK_LPS is a cell-based, multiplexed-readout assay that uses umbilical vein endothelium and peripheral blood mononuclear cells, a human vascular primary cell co-culture, with measurements taken at 24 hours after chemical dosing in a 96-well plate.BSK_LPS_IL8 is an assay component measured in the BSK_LPS assay. It measures IL-8 antibody related to regulation of gene expression using ELISA technology.Data from the assay component BSK_LPS_IL8 was analyzed into 1 assay endpoint. This assay endpoint, BSK_LPS_IL8, was analyzed with bidirectional fitting relative to DMSO as the negative control and baseline of activity. Using a type of binding reporter, gain or loss-of-signal activity can be used to understand changes in the signaling as they relate to the gene CXCL8. Furthermore, this assay endpoint can be referred to as a primary readout, because this assay has produced multiple assay endpoints where this one serves a signaling function. To generalize the intended target to other relatable targets, this assay endpoint is annotated to the cytokine intended target family, where the subfamily is interleukins.
The levels of cell surface (or secreted, indicated by the prefix "s") biomarker endpoints were measured by ELISA. Overt cytotoxicity to cells in confluent adherent cultures (all systems other than the BT system) was assessed by measuring total protein levels using sulforhodamine B (SRB) staining in parallel cultures at the time of biomarker measurements, indicated as SRB endpoints. For proliferation assays for adherent cell types, individual cell types are cultured at sub-confluence and relative cell numbers quantified by SRB staining at time points optimized for each system (48 h: 3C and CASM3C systems; 72 h: BT and HDF3CGF systems; 96 h: SAg system). SRB was performed by staining cells with 0.1% SRB after fixation with 10% TCA and reading wells at 560 nm.Viability and proliferation of PBMC (T cells) was quantified by Alamar Blue reduction for the SAg and BT systems. For PBMC viability (referred to as PBMC Cytotoxicity within the assay endpoint names), cells were plated (75,000/well in a 96-well plate) and then chemical samples added for 1 h before addition of activators, SEB and TSST-1 (20 ng/mL final concentration each). Cells were incubated for 90 h. Then, Alamar Blue (20 uL/well) (Invitrogen, Cat DAL1100) was added for 6 h, and the plates were read with a fluorescence microplate reader at 546/580 nm (excitation/emission). For PBMC proliferation, cells were plated and activated as above but incubated for only 16 h prior to addition of Alamar Blue. Plates were read after 6 h.
Regarding `O=[N+]([O-])c1ccc(Cl)cc1`, the result was inactive.
Still for that read-out and setting: under `C=CC(=O)OCC(CC)CCCC` (stereo not given) stands “inactive”.
In the case of `Oc1ccc(C2(c3ccc(O)cc3)c3ccccc3-c3ccccc32)cc1`, the AC50 is 28.9 µM (active) and 28.2 µM (active).
Still for that read-out and setting: under `COC(C)(C)CCC[C@H](C)C/C=C/C(C)=C/C(=O)OC(C)C` stands 33.5 µM (active).
For `O=C1C=CC(=O)C=C1`, the AC50 was 23.6 µM (active) and the outcome was inactive.
`O=[N+]([O-])O`: the outcome was inactive.
Take `[Cd+2].[Cl-].[Cl-]`: the AC50 was 28.9 µM (active) and the outcome was inactive.
With `CC(C)(C)C(O)C(Oc1ccc(-c2ccccc2)cc1)n1cncn1` (stereo not given), the result was inactive.
Same read-out and setting: the result for `CC1(C)[C@H](C(=O)O[C@H](C#N)c2cccc(Oc3ccccc3)c2)[C@@H]1C=C(Br)Br` reads “inactive”.
For the compound `CC(C)(c1cc(Cl)c(O)c(Cl)c1)c1cc(Cl)c(O)c(Cl)c1`, the AC50 was 32.5 µM (active).
In the case of `CC(C)CCCCCCCOP(=O)(Oc1ccccc1)Oc1ccccc1`, the result was inactive.
On the same count and under the same terms, under `c1ccc(Nc2ccc3ccccc3c2)cc1` stands “inactive”.
For `O=C(O)CCCc1ccc(N(CCCl)CCCl)cc1`, the AC50 was 25.4 µM (active) and the outcome was inactive.
For `Cc1ccc(OP(=O)(Oc2ccc(C)cc2)Oc2ccc(C)cc2)cc1` (tested in a mixture with another compound), the half-maximal activity concentration (AC50) is 11.8 µM (active).
Same read-out and setting: under `O=C1C(Cl)=C(Cl)C(=O)C(Cl)=C1Cl` stands 29 µM (active).
The same measure, in the same setting: under `CCc1cc(C)cc(CC)c1-c1c(OC(=O)C(C)(C)C)n2n(c1=O)CCOCC2` stands 0.016 µM (active).
In the case of `O=P1(NCCCl)OCCCN1CCCl` (stereo not given), the outcome was inactive.
Turning to `O=S(=O)(c1ccccc1)c1ccccc1`, the result was inactive.
Same read-out and setting: under `C=CCN(CC=C)C(=O)C(Cl)Cl` stands “inactive”; under `Oc1cc(Cl)ccc1Cl`, “inactive”; under `CC(C)CCCCCCCOC(=O)c1ccccc1C(=O)OCCCCCCCC(C)C`, “inactive”.
Still for that read-out and setting: under `O=c1c2ccccc2c(=O)c2c1cc(Cl)c1[nH]c3c([nH]c12)c(Cl)cc1c(=O)c2ccccc2c(=O)c13` stands “inactive”.
As to `CCC(C)c1cc([N+](=O)[O-])cc([N+](=O)[O-])c1OC(=O)C=C(C)C` (stereo not given), the AC50 was 20 µM (active).
As for `O=C(CCl)c1ccccc1`, the AC50 is 7.85 µM (active).
Consider `CCCC[N+](CCCC)(CCCC)CCCC`, for which the outcome was inactive.
Take `N#CCCCCC#N`: the result was inactive.
Same read-out and setting: the result for `COCC(=O)N(c1c(C)cccc1C)N1CCOC1=O` reads “inactive”.
`O=[N+]([O-])C=Cc1ccccc1`: the AC50 was 20 µM (active).
With `Nc1ccc(-c2ccc(N)c(N)c2)cc1N`, the result was inactive.
Same read-out and setting: the result for `CCCOC(=O)c1ccccc1C(=O)OCCC` reads “inactive”; that for `CNC(=O)Oc1cc(C)c(SC)c(C)c1`, “inactive”.
As to `CC(C)COP(=O)(OCC(C)C)OCC(C)C`, the result was inactive.
Take `O=c1[nH]c(Cl)c(Cl)cc1Cl`: the result was inactive.
Regarding `CCCCCCCCCCCC#N`, the AC50 is 29 µM (active).
As to `Clc1ccc(-c2ccccc2)cc1`, the outcome was inactive.
As to `CC(=O)/C=C/c1ccccc1`, the AC50 was 20 µM (active).
Regarding `COc1ccc(CO)cc1`, the result was inactive.

The values are drawn from PubChem BioAssay (EPA / NIEHS).
